High-throughput results (PubChem BioAssay)
HT1080NT lethal = kills 2HG-producing HT-1080-NT fibrosarcoma cells; HT-1080-NT fibrosarcoma viability, CellTiter-Glo ATP luminescence, 48 h; Potency, µM (series often up to 46.1 µM), most hits filed as cytotoxic; 1.6% of 360,000 active; AID 686970;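 further: NT is the 2HG producing partner of a matched IDH1 knockdown line; nearly all actives have a fitted effect of over 55% in size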
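Luminescent CellTiter-Glo readout after 48 hours of compound exposure at 37 degrees C defined viability of HT-1080-NT cells. Activity was normalized to DMSO wells and cell-free media wells; concentration-response curves were fitted and assigned curve classes.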
DT40 TDP1 no CPT = qHTS for Inhibitors of human tyrosyl-DNA phosphodiesterase 1 (TDP1): qHTS in cells in absence of CPT. 15% of 420,000 active. Potency, µM (highest dose often 46.2 µM), most hits filed as inhibitors. DT40 Tdp1-/- hTDP1 cells, no CPT, ATP luminescence, 48 h; further: nearly all actives have a fitted effect of over 55% in size
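Camptothecin absent (DMSO only). Human TDP1-complemented DT40 knockout cells, 400 cells/well, 37 °C for minimum 48 hr; ATP measured via CellTiter-Glo, 30 min dark incubation, luminescence.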
TDP1 cell CPT = DT40-hTDP1 cell growth loss with CPT; chicken DT40 Tdp1-/-;hTDP1 cells + 20 nM CPT, ATP luminescence, 48 h; Potency, µM (highest dose often 46.2 µM), actives largely listed as inhibitors; 12% of 420,000 active; AID 686979; further: nearly all actives have a fitted effect of over 55% in size
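Cell growth measured by CellTiter-Glo luminescence after a minimum 48 h, 37 C compound exposure with 20 nM CPT in Tdp1-knockout DT40 cells stably expressing hTDP1, seeded 400/well; qHTS titration format.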
ELG1 repair inh = inhibitors of ELG1-dependent DNA repair in HEK293T cells; HEK293T ELG1-luciferase reporter, luminescence, 16 h; DNA damage induced by 5-fluorouridine; 2.3% of 330,000 active; Potency, µM (highest dose often 46.1 µM), hits mostly inhibitors; further: nearly all actives have a fitted effect of over 55% in size
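In this reporter screen, reduction of luminescence relative to DMSO vehicle indicated activity. Compounds and 5-fluorouridine were added together to 2,000 cells per well, incubated for 16 hr at 37 °C, then developed with ONE-Glo.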
IL-1B inflam inh = inhibitors of inflammasome signaling (IL-1 beta secretion); activity change, % at 57.5 µM; 4.7% of 360,000 active; THP-1 LPS/ATP IL-1B secretion, AlphaLISA, 16 h; active compounds read low; AID 743279; in the data active means activity change below about -50%; inconclusive means mostly about -30% to -49%
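THP-1 cells pretreated 1 hr with compounds (up to 57.5 uM final), then stimulated with LPS (250 ng/mL final) plus ATP (1.25 mM final); secreted IL-1B measured by AlphaLISA after 16 hr, decreased signal indicating inhibition.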
HT1080 IDH1KD tx = toxicity to HT-1080 IDH1 knockdown cells (counter line) | HT-1080 IDH1 knockdown viability, ATP luminescence, 48 h | Potency, µM (doses to about 46.1 µM), actives largely listed as cytotoxic | 2% of 360,000 active | AID 686971
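% activity derives from luminescence (CellTiter-Glo), normalised to DMSO and no-cell wells. HT-1080-IDH1KD cells, 750/well, had 48 h compound exposure at 37 °C.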
Of the large screens only hits and unclear results are named; the others gave an inactive call. Compounds with a hit are over-represented: about 19% of the library has one in this group of screens. Unless noted, the call rests on the fitted dose curve; in most records, active means well fitted curve in the direction sought with a large enough effect; inconclusive means small, poorly fitted or top-dose-only effect, or another doubt; inactive means no such curve, though single readings can be large; an effect the other way counts as inactive or inconclusive.

COC(=O)CN1C(C(=O)c2ccccc2)=C(OC(=O)c2ccc(F)cc2)c2ccccc2S1(=O)=O	TDP1 cell CPT 16µM (no result: HT1080NT lethal, ELG1 repair inh, IL-1B inflam inh, HT1080 IDH1KD tx)
CCN1CCN(c2nc3ccccc3nc2C(C#N)C(=O)OC2CCCCC2)CC1 (configuration not stated)	DT40 TDP1 no CPT 23.1µM, TDP1 cell CPT 23.1µM
Cc1ccc(OCC(=O)Nc2ccccc2N2CCOCC2)c(C)c1	DT40 TDP1 no CPT inconclusive, TDP1 cell CPT 18.4µM, ELG1 repair inh inconclusive
CCNc1sc(S(C)(=O)=O)nc1S(=O)(=O)c1ccc(Cl)cc1	IL-1B inflam inh inconclusive
CC(OC(=O)COc1ccccc1[N+](=O)[O-])C(=O)Nc1ccc(N2CCOCC2)cc1 (configuration not stated)	ELG1 repair inh inconclusive
CC1=CC(C)(C)N=C(Nc2nc(C)c3cc(C)cc(C)c3n2)N1	DT40 TDP1 no CPT 16µM, TDP1 cell CPT 15µM, ELG1 repair inh inconclusive, IL-1B inflam inh -95
Fc1ccc(-n2nc(-c3ccccc3)c3cnc4ccccc4c32)cc1Cl	none (no result: HT1080NT lethal, ELG1 repair inh, IL-1B inflam inh, HT1080 IDH1KD tx)
O=C(c1ccc2nsnc2c1)N1CCN(c2ccc([N+](=O)[O-])cc2)CC1	HT1080NT lethal inconclusive, DT40 TDP1 no CPT 20.6µM, TDP1 cell CPT 20.6µM, ELG1 repair inh 16.4µM
CCCCCC(=O)Nc1nc(C)c(-c2csc(Nc3cc(Cl)ccc3OC)n2)s1	DT40 TDP1 no CPT 18µM, TDP1 cell CPT inconclusive
COc1ccccc1/C=N/Nc1nncc2ccccc12	DT40 TDP1 no CPT inconclusive, ELG1 repair inh inconclusive
CC(=O)NCCNc1nc(NCc2cccs2)nc2ccsc12	DT40 TDP1 no CPT inconclusive (no result: ELG1 repair inh)
COC(=O)C(C)Oc1cc(C)ccc1COc1ccc(-n2nc(C)n(C(F)F)c2=O)cc1 (configuration not stated)	none (no result: ELG1 repair inh)
CCOC(=O)c1sc2nc3c(SCCC(=O)O)cc(C(=O)c4cc(OC)ccc4O)cn3c(=O)c2c1C	DT40 TDP1 no CPT 5.2µM, TDP1 cell CPT 3.7µM
CC(=O)Nc1ccc(S(=O)(=O)NCC(=O)OCC(=O)N2CC(C)OC(C)C2)cc1 (configuration not stated)	ELG1 repair inh inconclusive
CN1CCOC(=O)/C1=N/Nc1cc(Cl)ccc1Cl	HT1080NT lethal inconclusive, HT1080 IDH1KD tx 21µM
COc1ccc(NC(=O)CSc2nnc(-c3ccccc3)n2Cc2ccco2)c(OC)c1	DT40 TDP1 no CPT inconclusive, ELG1 repair inh 13µM
O=C(COc1ccc(Cl)cc1)Nc1cnn(Cc2c(Cl)cccc2Cl)c1	none
COc1cccc(-c2cnc3c(NC(C)=O)cc(-c4ccc(C(=O)NC5CC5)cc4)cn23)c1	HT1080NT lethal 18µM, DT40 TDP1 no CPT 13µM, TDP1 cell CPT inconclusive, IL-1B inflam inh inconclusive, HT1080 IDH1KD tx 21µM (no result: ELG1 repair inh)
Cc1ccc(CNC(=O)c2cc(-c3ccccc3)n(Cc3cc(C)no3)n2)cc1	DT40 TDP1 no CPT inconclusive, TDP1 cell CPT 21µM
O=C(NC(=S)Nc1cccnc1Cl)c1ccc(F)cc1	DT40 TDP1 no CPT inconclusive, ELG1 repair inh inconclusive
CC(=O)Nc1cccc(-c2ccnc3c2CC(C(=O)Nc2ccccc2)O3)c1 (configuration not stated)	DT40 TDP1 no CPT inconclusive, TDP1 cell CPT inconclusive, IL-1B inflam inh inconclusive (no result: ELG1 repair inh)
Cc1cc(C)c(C(=O)COC(=O)C2CCN(c3ccc(C(F)(F)F)cn3)CC2)cc1C	DT40 TDP1 no CPT inconclusive, TDP1 cell CPT inconclusive
CCCCNC(=O)c1onc(CSc2ccc(F)c(F)c2)c1C(=O)NCCCC	DT40 TDP1 no CPT inconclusive, TDP1 cell CPT 16.4µM (no result: ELG1 repair inh)
CCC(=O)/C=C1/Sc2ccccc2N1CC	DT40 TDP1 no CPT inconclusive, TDP1 cell CPT inconclusive
